Assay results as given in PubChem BioAssay (NCI).
The panel holds about 83,000 compounds, 20% with a hit somewhere; the sample as a whole holds those more often.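 How to read the values: 0–100, growth inhibition (40 = 60% inhibited); 0, no net growth; -100 to 0, cell death (-40 = 40% of starting cells died; -100 = all dead).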 Unmarked numbers belong to inactive results. Calls of active or inactive are those of the source. Rule for the calls: active = growth percent below 10; inactive = the rest.

Legend:
Assay in all cases: NCI-60 one-dose screen, 48 h (100 = growth as untreated, 0 = no growth, -100 = all killed)
Settings in all cases: 10 µM unless noted
T-47D breast = test system: T-47D breast
BT-549 breast = test system: BT-549 breast
MDA-MB-435 melanoma = test system: MDA-MB-435 melanoma
SW-620 colon = test system: SW-620 colon
MCF7 breast = test system: MCF7 breast
HCT-116 colon = test system: HCT-116 colon
HCC-2998 colon = test system: HCC-2998 colon
KM12 colon = test system: KM12 colon

Row | SMILES | growth (T-47D breast) | growth (BT-549 breast) | growth (MDA-MB-435 melanoma) | growth (SW-620 colon) | growth (MCF7 breast) | growth (HCT-116 colon) | growth (HCC-2998 colon) | growth (KM12 colon)
1 | CCCC(O)Cn1ncc(C(=O)OCC)c1NC(=O)NCc1cccc(F)c1 (stereo not drawn) | 88.2% | 78.5% | 101% | 107% | 91.8% | 71.6% | 90.6% | 105%
2 | CN1C(=O)N(C)C2C1NC(=S)N2/N=C/C=C/c1ccccc1[N+](=O)[O-] (stereo not drawn) | 22.4% | 68.1% | -61.7% (active) | 22.7% | 18.7% | 19.5% | 60.5% | 26.7%
3 | CC(C)CCSc1nc(Nc2ccccc2)c(C#N)c(-c2ccccc2)n1 | 58.3% | 62.1% | 94% | 56.9% | 45.6% | 27.5% | 46.3% | 89.9%
4 | C/C(=C(\c1ccc(OCCN2CCCCCC2)cc1)c1ccc(OC(=O)Cc2ccccc2)cc1)c1ccc(Cl)cc1 | 10% | 67.5% | 41.6% | -34.7% (active) | 3.78% (active) | 4.58% (active) | 13.6% | 22.1%
5 | CCCCn1sc(=O)n(Cc2ccc(CNC(=O)OCc3ccc4c(Cl)cc(Cl)c(O)c4n3)cc2)c1=O | 62.8% | 81.4% | 69.6% | 61% | 63.5% | 46.3% | 98.7% | 65.1%
6 | Oc1c(I)cc(-c2nc3ccccc3s2)cc1CN(Cc1ccccn1)Cc1ccccn1 | 17% | 22% | 33.3% | 21.3% | 13.7% | 16.1% | 9.25% (active) | 28.4%
7 | Cn1cc(/C=C2/C(=O)Nc3ccccc32)c2ccccc21 | 64.7% | 88.4% | 106% | 102% | 69.2% | 90.4% | 98.2% | 14.8%
8 | COc1ccc(/C=C/C(=O)c2ccc(NC(=O)CSc3nnc(-c4cc(-c5ccccc5)nc5ccccc45)n3-c3ccccc3)cc2)cc1 | 80.3% | 96.3% | 97.9% | 96.6% | 93.7% | 98.7% | 107% | 89.5%
9 | C=C(c1ccc(C(=O)O)cn1)c1cc2c(cc1C)C(C)(C)CCC2(C)C | 81.5% | 86.4% | 92.6% | 117% | 65.6% | 82.3% | 126% | 86.1%
10 | O=C1N[C@@H]2[C@@H](O)[C@@H](O)[C@H](O)C[C@H]2c2cc3c(c(O)c21)OCCO3 | -15.8% (active) | -17.5% (active) | 1.45% (active) | 4.85% (active) | -13.3% (active) | -3.3% (active) | -46.2% (active) | -2.6% (active)
11 | CCCCSCC(=O)c1ccccc1 | 95.4% | 99.9% | 106% | 105% | 98.2% | 95.2% | 100% | 98.5%
12 | Cc1nc2sc(C(=O)Nc3ccccc3)c(N)c2cc1C(=O)/C=C/c1ccccc1 | 1.62% (active) | -7.07% (active) | -38.2% (active) | -37.6% (active) | 3.7% (active) | -66.9% (active) | -80.5% (active) | -42.1% (active)
13 | CCOC(=O)c1c2c(n3ccccc13)C(=O)c1ncccc1C2=O | 41.8% | 31.6% | 39.8% | 21.9% | 5.14% (active) | 0.586% (active) | 38.2% | 24.1%
14 | N=c1c2c(=N)n3c(nc2nc2n1-c1ccccc1Sc1ccccc1-2)sc1cc(Cl)ccc13 | 6.16% (active) | 42.2% | 21.1% | 32.4% | -2.03% (active) | 10.7% | -18.6% (active) | 19.9%
15 | O=C(N/N=C/c1ccc(O)cc1O)c1ccc(Nc2ccnc(C(F)(F)F)c2)cc1 | 4.87% (active) | 41.5% | 44.7% | 49.3% | 25.5% | 27.5% | 64.7% | 57.2%
16 | COCC[C@H]1CCC/C=C/[C@@H]2C[C@H](O)C[C@H]2[C@H](O)/C=C/C(=O)O1 | -10.9% (active) | 5.84% (active) | 9.56% (active) | -20.8% (active) | -8.53% (active) | -66.7% (active) | 2.4% (active) | -51.4% (active)

Row | SMILES | growth (T-47D breast) | growth (BT-549 breast) | growth (MDA-MB-435 melanoma) | growth (SW-620 colon) | growth (MCF7 breast) | growth (HCT-116 colon) | growth (HCC-2998 colon) | growth (KM12 colon)
17 | COc1ccc(C2CC(c3ccc(Nc4nc(Nc5ccc(F)cc5)nc(Nc5ccc(F)cc5)n4)cc3)=NN2C(C)=O)cc1 (stereo not drawn) | 69.8% | 96.2% | 92.1% | 101% | 98.9% | 93.5% | 37.6% | 95.3%
18 | C#Cc1cccc(Oc2ccc(NC(=O)CCl)cc2)c1 | 53.9% [8.25 µM] | 38.7% [8.25 µM] | 31.7% [8.25 µM] | 15.9% [8.25 µM] | 13.5% [8.25 µM] | -0.801% [8.25 µM] (active) | 83% [8.25 µM] | 64.2% [8.25 µM]
19 | COc1ccc(C2=NN(C(=O)c3cc(OC)c(OC)c(OC)c3)C(c3ccc(N(C)C)cc3)C2)cc1 (stereo not drawn) | 56.8% | 28.4% | -30.4% (active) | 28.3% | 15% | 11.8% | 1.81% (active) | 23.3%
20 | O=C(NCc1ccc2c(c1)OCO2)NCC1CCCC(CNC(=O)NCc2ccc3c(c2)OCO3)C1 (stereo not drawn) | 86.7% | 96.3% | 95.9% | 98% | 101% | 101% | 102% | 105%
21 | COc1ccc(Nc2ncc(C(N)=O)c(NCCCNC(=O)C3CCC3)n2)cc1 | 102% | 24.5% | 84% | 50.9% | 64% | 54% | 98.5% | 29.3%
22 | Cn1cc(-c2nn3cc(-c4ccccc4)nc3s2)c2ccccc21 | 59.6% | 78.1% | -1.83% (active) | 43.7% | 55.6% | 69.3% | 86% | 41.6%
23 | Cc1cc(N2CCCCC2)nc(N2CCN(CC(=O)Nc3ccc4c(ccn4Cc4ccccc4)c3)CC2)n1 | 32.8% | 82.7% | 77.8% | 73.6% | 44.4% | 43.6% | 93.3% | 49.1%
24 | CCN(CC)CCOc1nc2c3ccc(Cl)cc3nn2c2ccccc12 | 53.4% | 70.3% | 36.3% | 19.7% | 2.07% (active) | 5.87% (active) | 15.4% | 43.1%
25 | COc1cc(C(=O)c2c(N)ncn2-c2ccccc2)cc(OC)c1OC | 101% | 98.8% | 43.8% | 88.1% | 87.1% | 90.3% | 99.6% | 72.4%
26 | COc1cccc(/C=C/C(=O)c2cc3c(N)c(C(=O)Nc4ccccc4C)sc3nc2C)c1 | 56.2% | 37.8% | -26.3% (active) | 1.68% (active) | 7.39% (active) | 41.8% | 35.1% | 27.4%
27 | C=C(C)[C@@H]1CC[C@]2(CO)CC[C@]3(C)[C@H](CC[C@@H]4[C@@]5(C)CCC(NCCc6ccc(O)cc6)C(C)(C)[C@@H]5CC[C@]43C)[C@@H]12 (stereo partly drawn) | -66.3% (active) | 33.9% | -92.4% (active) | -80% (active) | -77.9% (active) | -89.9% (active) | -90.1% (active) | -84% (active)
28 | CCCCCCCCn1ccc2cc(NC(=O)Cn3cc(CN4CCOCC4)nn3)ccc21 | 93.4% | 78.2% | 99.7% | 97.4% | 89.5% | 92.5% | 113% | 93.3%
29 | COc1ccc(C(c2cc(OC)c(OC)c(OC)c2)N2CCN(Cc3ccccc3)CC2)cc1 (stereo not drawn) | 75.1% | 92.4% | -32.2% (active) | 43.6% | 47.7% | 56.7% | 91.9% | 40.6%
30 | Cn1cc(-c2nonc2-c2c[nH]c3ccc(F)cc23)c2cc(Br)ccc21 | 14.8% | 65.9% | 51% | 64.5% | 32.2% | 35.1% | 40.1% | 29.4%
31 | O=C(/C=C/C12c3ccccc3C(c3ccccc31)C1C(=O)NC(=O)C12)c1ccc(F)cc1 (stereo not drawn) | 12.2% | 2.77% (active) | -12.8% (active) | 4.25% (active) | 11.8% | -18.6% (active) | 10.9% | 8.33% (active)
